# Measured values from PubChem BioAssay.
# A number with no mark means an inactive call. For some assays here: Entries with a potency or affinity are not part of this list. Calls of active or inactive are those of the source. Unless noted, the rule behind the calls is not given here.
# What was measured:
# [1] = antimalarial activity against Dd2 strain (AID 2302;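 active = growth inhibition above 50% at the single 2 µM test dose, taken to imply half-maximal potency below 2 µM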;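 note: 0% = DMSO untreated growth and 100% = chloroquine plus artemisinin killed control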); conditions: P. falciparum Dd2 in RBCs, LDH growth readout, 72 h; at 2 µM; hits give high values
# [2] = human hepatoma cell viability loss – ATP luminescence, cytotoxicity control for P. falciparum antimalarial project, primary screen (AID 2303;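 active = inhibition above 50%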;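 note: 0% = DMSO wells and 100% = digitonin-killed cells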); conditions: HepG2 viability, 24-48 h, at 10 µM, hits give high values
# [3] = molecular target: L-lactate dehydrogenase (Plasmodium falciparum (isolate CDC / Honduras)) (UniProt Q27743); experiment: PfLDH activity inhibition – cell lysate, 3D7 strain, counter-screen for P. falciparum growth inhibition project (AID 2304);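 note: 0% = vehicle and 100% = reference inhibitor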; conditions: P. falciparum 3D7 crude extract, LDH APAD/NBT absorbance; at 2 µM; hits give high values
# [4] = inhibition of 3D7 malaria parasite growth – strain 3D7 (AID 2306);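 note: 0% = DMSO wells and 100% = chloroquine plus artemisinin control wells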; conditions: P. falciparum 3D7 erythrocytic growth, LDH absorbance, 72 h; at 2 µM; hits give high values
# [5] = molecular target: Calcium-dependent protein kinase 1 (Plasmodium falciparum (isolate 3D7)) (UniProt P62344); experiment: PfCDPK1 kinase inhibitors, biochemical, TCAMS library (AID 1159585; cut-off not given, nearly all actives have IC50 up to about 0.98 µM;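 note: inhibitors leave more ATP so luminescence rises with inhibition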); conditions: recombinant PfCDPK1, Kinase-Glo ATP depletion luminescence
# [6] = molecular target: Plasmodium falciparum protein kinase 6 (PK6, PF3D7_1337100) (UniProt Q8IDW1); experiment: PfPK6 kinase inhibitors, biochemical, TCAMS library (AID 1159586); conditions: recombinant PfPK6, Kinase-Glo ATP depletion luminescence
# [7] = molecular target: Protein kinase 7 (PK7), Plasmodium falciparum 3D7 (PF3D7_0213400) (UniProt Q7YTF7); experiment: inhibition of Plasmodium PK7 catalytic activity – biochemical, TCAMS antimalarial set, Kinase-Glo luminescence (AID 1159587); conditions: recombinant PfPK7, Kinase-Glo ATP depletion luminescence
# [8] = molecular target: Calcium-dependent protein kinase 4 (Plasmodium falciparum (isolate 3D7)) (UniProt Q8IBS5); experiment: PfCDPK4 kinase inhibitors, biochemical, TCAMS library (AID 1159588; cut-off not given, nearly all actives have IC50 up to about 0.91 µM); conditions: recombinant PfCDPK4, Kinase-Glo ATP depletion luminescence
# Calcium-dependent protein kinase 4 (Plasmodium falciparum (isolate 3D7)), sequence (Q8IBS5 whole entry, looked up): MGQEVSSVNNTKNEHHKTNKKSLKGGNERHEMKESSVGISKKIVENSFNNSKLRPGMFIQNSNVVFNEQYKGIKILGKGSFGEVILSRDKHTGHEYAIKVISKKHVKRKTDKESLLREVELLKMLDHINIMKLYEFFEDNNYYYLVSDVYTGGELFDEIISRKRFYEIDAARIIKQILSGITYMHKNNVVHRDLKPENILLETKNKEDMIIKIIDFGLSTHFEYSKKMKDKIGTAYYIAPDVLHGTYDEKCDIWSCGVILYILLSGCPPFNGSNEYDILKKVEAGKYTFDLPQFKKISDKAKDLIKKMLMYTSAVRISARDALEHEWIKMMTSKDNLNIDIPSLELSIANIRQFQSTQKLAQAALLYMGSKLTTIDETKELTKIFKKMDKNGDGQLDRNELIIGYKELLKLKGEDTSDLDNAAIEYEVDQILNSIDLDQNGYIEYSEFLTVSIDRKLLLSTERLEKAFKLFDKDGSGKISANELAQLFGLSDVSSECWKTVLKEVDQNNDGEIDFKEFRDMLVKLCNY
# L-lactate dehydrogenase (Plasmodium falciparum (isolate CDC / Honduras)), sequence (Q27743 whole entry, looked up): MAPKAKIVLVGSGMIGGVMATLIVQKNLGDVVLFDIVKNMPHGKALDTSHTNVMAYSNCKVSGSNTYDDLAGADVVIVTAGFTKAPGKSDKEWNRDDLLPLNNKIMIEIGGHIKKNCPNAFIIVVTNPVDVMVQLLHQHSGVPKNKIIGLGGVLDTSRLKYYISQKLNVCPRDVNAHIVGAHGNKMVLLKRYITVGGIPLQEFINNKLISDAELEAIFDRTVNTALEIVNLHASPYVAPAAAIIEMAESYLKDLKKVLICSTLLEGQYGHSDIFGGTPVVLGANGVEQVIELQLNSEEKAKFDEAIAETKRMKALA
# Protein kinase 7 (PK7), Plasmodium falciparum 3D7 (PF3D7_0213400), sequence (Q7YTF7 1-343): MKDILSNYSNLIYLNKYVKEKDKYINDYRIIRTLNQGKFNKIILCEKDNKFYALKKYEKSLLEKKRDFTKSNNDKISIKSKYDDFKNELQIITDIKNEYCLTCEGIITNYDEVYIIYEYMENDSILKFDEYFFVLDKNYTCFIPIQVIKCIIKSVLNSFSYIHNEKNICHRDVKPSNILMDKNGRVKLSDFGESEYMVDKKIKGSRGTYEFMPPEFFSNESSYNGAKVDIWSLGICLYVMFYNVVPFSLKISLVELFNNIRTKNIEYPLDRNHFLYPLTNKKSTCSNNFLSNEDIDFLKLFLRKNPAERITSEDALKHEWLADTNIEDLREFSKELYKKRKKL
# Calcium-dependent protein kinase 1 (Plasmodium falciparum (isolate 3D7)), sequence (P62344 whole entry, looked up): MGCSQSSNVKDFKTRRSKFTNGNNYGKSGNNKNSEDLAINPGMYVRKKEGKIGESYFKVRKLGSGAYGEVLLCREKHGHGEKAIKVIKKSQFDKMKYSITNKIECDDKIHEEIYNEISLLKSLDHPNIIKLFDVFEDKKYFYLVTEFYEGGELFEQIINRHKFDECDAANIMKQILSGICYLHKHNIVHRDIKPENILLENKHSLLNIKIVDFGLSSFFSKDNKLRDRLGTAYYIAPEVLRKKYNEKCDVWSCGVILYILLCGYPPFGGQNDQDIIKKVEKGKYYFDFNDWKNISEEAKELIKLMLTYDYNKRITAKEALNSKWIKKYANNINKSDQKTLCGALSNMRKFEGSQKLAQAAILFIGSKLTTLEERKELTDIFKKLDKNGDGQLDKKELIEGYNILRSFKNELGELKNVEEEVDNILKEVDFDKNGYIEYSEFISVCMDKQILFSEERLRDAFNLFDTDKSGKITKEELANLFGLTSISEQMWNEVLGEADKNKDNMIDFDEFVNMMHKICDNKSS
# Plasmodium falciparum protein kinase 6 (PK6, PF3D7_1337100), sequence (Q8IDW1 1-305): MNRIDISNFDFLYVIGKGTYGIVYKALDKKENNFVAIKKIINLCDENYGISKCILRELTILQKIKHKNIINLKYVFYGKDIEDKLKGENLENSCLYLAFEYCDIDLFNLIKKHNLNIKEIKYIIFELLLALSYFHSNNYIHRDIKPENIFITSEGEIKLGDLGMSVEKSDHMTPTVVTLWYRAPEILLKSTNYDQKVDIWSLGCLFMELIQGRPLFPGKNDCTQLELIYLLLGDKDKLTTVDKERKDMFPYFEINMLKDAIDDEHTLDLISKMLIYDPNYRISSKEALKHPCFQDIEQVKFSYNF
SMILES,growth inhibition [1],inhibition [2],inhibition [3] [%],growth inhibition [4],outcome [5],outcome [6],outcome [7],outcome [8]
CN(C)c1ccc2nc(N)nc(N)c2c1Cl,-1%,68% (active),2,98% (active),inactive,inactive,inactive,inactive
Cc1cccc(CCNC(=O)c2cc(Br)cc(N3CCN(c4ccncc4)CC3)c2)c1,53% (active),48%,0,96% (active),inactive,inactive,inactive,inactive
Cn1cncc1C(=O)Nc1ccc(-c2ccc(-c3nc4ccc(C(F)(F)F)cc4[nH]3)cc2)cc1,33%,24%,5,102% (active),inactive,inactive,inactive,inactive
O=C(Nc1ccc(-c2nc3cc4ccccc4cc3[nH]2)cc1)c1cccc(Br)c1,89% (active),50% (active),-5,101% (active),inactive,inactive,inactive,inactive
OC1(c2ccc(Br)cc2)CCN(C2CCN(Cc3ccccc3)CC2)CC1,18%,8%,8,100% (active),inactive,inactive,inactive,inactive
COc1ccc(Br)cc1/C=C/C(=O)Nc1ccc(C2CCN(C)CC2)cc1,61% (active),11%,-3,101% (active),inactive,inactive,inactive,inactive
Cc1noc(C)c1-c1cccc(CNCc2ccc(-c3cccc(-c4nc5ccc(F)cc5[nH]4)c3)cc2)c1,84% (active),37%,4,102% (active),inactive,inactive,inactive,inactive
CC1(C)N=C(N)N=C(N)N1OCCCO,-1%,27%,-2,96% (active),inactive,inactive,inactive,inactive
Cc1cccc2[nH]c(-c3ccc(-c4ccc(NC(=O)Nc5ccc(Cl)cc5)cc4)cc3)nc12,100% (active),52% (active),-5,101% (active),inactive,inactive,inactive,inactive
CCOc1cc(C)ccc1C1CCN(CCCCNC(=O)c2cccc(-c3ccc(C(F)(F)F)cc3)c2)CC1,55% (active),39%,2,99% (active),inactive,inactive,inactive,inactive
CCOc1ccc2ccccc2c1CNCCCCCCNCc1c(OCC)ccc2ccccc12,89% (active),100% (active),-2,100% (active),inactive,inactive,inactive,inactive
Brc1ccc(Nc2nc(NCc3ccccc3)c3ccccc3n2)cc1,99% (active),24%,-4,101% (active),inactive,inactive,inactive,inactive
CC(CCNc1c2ccccc2nc2ccccc12)N1CCN(C)CC1 (stereo not given),-2%,25%,5,101% (active),inactive,inactive,inactive,inactive
N#Cc1cccc(C(=O)Nc2ccc(-c3cccc(CN4CCC(O)CC4)c3)cc2)c1,68% (active),33%,7,100% (active),inactive,inactive,inactive,inactive
CN1CCN(c2nsc3ccc(-c4ccc(NC(=O)Nc5ccccc5)cc4)cc23)CC1,98% (active),38%,-1,102% (active),inactive,inactive,inactive,inactive
CC(C)C[C@H](NC(=O)[C@H](Cc1ccccc1)N(C[C@H](Cc1ccccc1)NC(=O)OC(C)(C)C)C(=O)C(F)(F)F)C(=O)NC1CCN(Cc2ccccc2)CC1,82% (active),13%,-5,92% (active),inactive,inactive,inactive,inactive
Cc1cccc2[nH]c(-c3ccc(-c4cccc(CN5CCN(CCN6CCOCC6)CC5)c4)s3)nc12,83% (active),33%,-2,101% (active),inactive,inactive,inactive,inactive
CN1CCOc2ccc(Nc3nnc(-c4cccc(-c5cccnc5)c4)o3)cc2C1,100% (active),-4%,-1,100% (active),inactive,inactive,inactive,inactive
Fc1ccc(Nc2n[nH]c(CNC3CCN(Cc4ccc(Cl)c(Cl)c4)CC3)n2)cc1,36%,18%,5,101% (active),inactive,inactive,inactive,inactive
O=C(CSc1nc(-c2ccccc2Cl)ns1)Nc1cccc(F)c1,81% (active),-5%,-1,93% (active),inactive,inactive,inactive,inactive

SMILES,growth inhibition [1],inhibition [2],inhibition [3] [%],growth inhibition [4],outcome [5],outcome [6],outcome [7],outcome [8]
COc1cccc(Nc2nc(C)cc(Nc3cccc(C#N)c3)n2)c1,92% (active),-2%,-3,101% (active),inactive,inactive,inactive,inactive
O=C(/C=C/c1c(Cl)cccc1Cl)NC1CCC(CN2CCC(Cc3cc4ccccc4[nH]3)CC2)CC1 (stereo not given),17%,97% (active),-1,91% (active),inactive,inactive,inactive,inactive
CCc1cn(C)c2c(N3CCCC3=O)cc(C(=O)N[C@@H](Cc3ccccc3)[C@H](O)CNC(C)(C)c3cccc(OC)c3)cc12,99% (active),9%,-1,95% (active),inactive,inactive,inactive,inactive
CN1CCc2cc(NS(=O)(=O)c3ccc(-c4ccc(Cl)cc4)cc3)c(OCCCN3CCCCC3)cc2CC1,100% (active),91% (active),0,101% (active),inactive,inactive,inactive,inactive
CCOc1cccc(C(=O)Nc2nonc2-c2ccc(OC)c(OC)c2)c1,95% (active),11%,4,92% (active),inactive,inactive,inactive,inactive
COC(=O)c1cccc(OCCNC2CCN(C[C@H](O)c3ccnc4ccc(OC)cc34)CC2)c1,96% (active),-7%,-10,100% (active),inactive,inactive,inactive,inactive
CNCCNCc1ccc(-c2ccc(-c3nc4ccc(C(F)(F)F)cc4[nH]3)cc2)cc1,92% (active),28%,1,99% (active),inactive,inactive,inactive,inactive
COc1ccc(-c2nc3c(NCc4ccccc4)nccc3[nH]2)c(OC)c1,21%,16%,4,99% (active),inactive,inactive,inactive,inactive
O=C(Nc1ccccc1)Nc1cccc(-c2ccc(-c3nc4ccc(C(F)(F)F)cc4[nH]3)cc2)c1,37%,48%,-3,101% (active),inactive,inactive,inactive,inactive
COc1ccc(CNC2CCN(C)CC2)cc1-c1ccc(S(=O)(=O)NCCN2CCCC2)s1,1%,2%,-2,90% (active),inactive,inactive,inactive,inactive
CN1CCCC(CN2CCN(Cc3ccc(-c4ccc(-c5nc6ccccc6[nH]5)s4)cc3)CC2)C1 (stereo not given),100% (active),57% (active),-8,100% (active),inactive,inactive,inactive,inactive
O=C(c1cccc(COc2ccc3c(c2)CCN(C2CCCC2)CC3)c1)N1CCN(c2ccncc2)CC1,35%,49%,-8,100% (active),inactive,inactive,inactive,inactive
O=C(Nc1cccc(C(F)(F)F)c1)NC1CCN(c2ccnc3cc(Cl)ccc23)C1 (stereo not given),89% (active),18%,6,101% (active),inactive,inactive,inactive,inactive
Cc1ccc(Cn2cnc3cc(C(=O)Nc4ccc(-c5cccc(CN(C)C)c5)cc4)ccc3c2=O)o1,39%,22%,4,99% (active),inactive,inactive,inactive,inactive
O=C(CC1CCCC1)N(Cc1ccc(-c2ccc(CNC3Cc4ccccc4C3)cc2)cc1)CC1CCCCN1 (stereo not given),86% (active),41%,-3,88% (active),inactive,inactive,inactive,inactive
COc1cc(-c2nc(-c3ccccc3)c(-c3ccccc3)[nH]2)cc(OC)c1O,90% (active),5%,-2,100% (active),inactive,inactive,inactive,inactive
CCCCCCCCOc1ccc(N2C(N)=NC(N)=NC2(C)C)cc1,-6%,31%,-4,100% (active),inactive,inactive,inactive,inactive
O=C(Nc1ccc2c(c1)CN(Cc1ccc(N3CCCC3)o1)CCC2)c1cncs1,37%,15%,-2,84% (active),inactive,inactive,inactive,inactive
CCCCOC(=O)[C@H](CCC)NC(=O)c1ccc(NS(=O)(=O)c2ccc3nc(N)[nH]c(=O)c3c2)cc1,3%,66% (active),-1,99% (active),inactive,inactive,inactive,inactive
COc1cccc(C(=O)NC(C=Cc2ccccc2)c2cc(Cl)c3cccnc3c2O)c1 (stereo not given),58% (active),27%,-1,95% (active),inactive,inactive,inactive,inactive
